Most compounds without a hit are left out; they make up all but 3.6% or so of the library.
TDP43 rescue = qHTS of TDP-43 Inhibitors; TDP-43 expressing yeast growth rescue, BacTiter-Glo, 24 h; Potency, µM (highest dose often 46.1 µM), for inactives: at the top dose growth rescue (activation), hits mostly activators; 1.8% of 410,000 active; AID 652104, 2013; further: % of control where 0% means no effect; nearly all actives have a fitted effect of over 50% in size
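Growth rescue of TDP-43-toxic yeast measured as ATP luminescence (BacTiter-Glo). Cells grown to mid-log in raffinose, induced in galactose at OD600=0.02, exposed to compound 24 hr at 30 deg C.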
aSyn rescue = qHTS of alpha-syn Inhibitors; Yeast expressing alpha-synuclein, growth rescue, BacTiter-Glo, 24 h; Potency, µM (doses to about 46.1 µM), inactives show at the highest dose growth rescue (activation), actives largely listed as activators; 0.14% of 370,000 active; AID 652106, 2013; further: % of control where 0% means no effect; nearly all actives have a fitted effect of over 65% in size
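Rescue of yeast growth: cells expressing toxic alpha-synuclein, induced in galactose at OD600 0.02, incubated with compound 24 h at 30 C. ATP luminescence quantified growth; inhibitors of toxicity appear as activators.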
MmCpn inh = Inhibitors of TCP-1 ring complex (TRiC) of Methanococcus maripaludis (MmCpn): qHTS; Chaperonin Mm-Cpn (Methanococcus maripaludis); purified Mm-Cpn ATPase, ADP Transcreener TR-FRET; Potency, µM (highest dose often 76.9 µM), for inactives: at the highest dose activity, negative = inhibition, usual class: inhibitors; 0.031% of 330,000 active; further: on the % scale 0 is the no-effect control and ±100 the full control effect; nearly all actives have a fitted effect of over 80% in size
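ATPase turnover read by TR-FRET ADP competition (Eu cryptate antibody/ADP-d2, 665/590 nm): 10uM ATP final, 25nM Mm-CPN final, 30 min 37degC after 10-min compound preincubation, pH 7.4 Tris/KCl/MgCl2/DTT buffer.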
ClpP mod = qHTS Assay for Activators of ClpP; 1.9% of 340,000 active; purified B. subtilis ClpP, FRET peptide cleavage, 20 min; AID 651965, 2013; Potency, µM (series often up to 57.5 µM), for the others: at the highest dose activity change, negative = active; active means well fitted falling curve with a large enough effect; inconclusive means small, poorly fitted or top-dose-only effect; inactive means no such curve, though single readings can be large or run the other way; further: the source files actives as falling curves though it sought activators and does not explain the sign; nearly all actives have a fitted effect of over 65% in size
Target sequence (P80244 whole entry, looked up): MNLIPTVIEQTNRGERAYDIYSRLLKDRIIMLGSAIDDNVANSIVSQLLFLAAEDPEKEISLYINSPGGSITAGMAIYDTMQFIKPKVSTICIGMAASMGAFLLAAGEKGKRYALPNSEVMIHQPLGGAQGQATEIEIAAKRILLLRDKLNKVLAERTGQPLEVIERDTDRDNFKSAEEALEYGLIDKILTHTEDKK
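Purified B. subtilis ClpP, 10 microg/mL final in Tris/HCl pH8 with KCl, BSA, glycerol and Tween-20, cleaved an Abz/nitrotyrosine-quenched decapeptide. Fluorescence (ex 320, em 430) was read at 0 and 20 min at room temperature. Delta was normalized to 5.8 microM ADEP and DMSO/no-enzyme controls.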
FUS yeast rescue = qHTS for Suppressors of FUS Proteinopathy: Primary screen using FUS-linked yeast assay; S. cerevisiae FUS-expressing, growth rescue, OD600, 24 h; Potency, µM (series often up to 76.6 µM), most hits filed as activators; 0.24% of 390,000 active; AID 1347120, 2019;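 further: plate controls were DMSO vehicle for no effect and reference control for full effect; nearly all actives have a fitted effect of over 55% in size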
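Quantitative HTS measuring growth restoration of FUS-toxic yeast. Galactose-induced cells (OD 0.005) were exposed 24hr at 30C to compounds at several concentrations, then absorbance at 600 nm was recorded.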
Abeta yeast res = qHTS for compounds that reverse cellular toxicity of Amyloid beta (A-beta) peptide in yeast: Primary Screen; yeast expressing A-beta42, growth rescue, OD600, 48 h; response scale: 0% DMSO, 100% iron-clioquinol control; Potency, µM (top dose mostly 46.1 µM), hits mostly activators; 0.063% of 410,000 active; AID 1347071, 2019; further: nearly all actives have a fitted effect of over 55% in size
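Yeast A-beta toxicity model in growth medium with pinned compounds, 48 h at 30 C; growth read as absorbance at 600 nm. Normalized to FeCl3/clioquinol equimolar mix (positive) and DMSO (negative).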
* hit, by the source's call; i = inactive; ? = inconclusive; · = no result given; [ ] = another dose, or the depositor's remark. Unless noted, the call rests on the fitted dose curve; in most records, active means well fitted curve in the direction sought with a large enough effect; inconclusive means small, poorly fitted or top-dose-only effect, or another doubt; inactive means no such curve, though single readings can be large; an effect the other way counts as inactive or inconclusive. Potency means the concentration at half of the fitted maximal effect.

SMILES	TDP43 rescue	aSyn rescue	MmCpn inh	ClpP mod	FUS yeast rescue	Abeta yeast res
CC(=O)Nc1nc(COc2ccccc2)cs1	5%	3%	1%	2%	i	i
CC(C)CCNC(=O)CCCN1C(=O)c2ccccc2Sc2ncccc21	15%	·	·	1%	i	i
CN(Cc1ccccc1)C(=O)c1cc2c(s1)-c1ccc(Cl)cc1SC2	16%	·	·	25µM*	i	i
Cc1ccc(C)c(N2CCN(C(=O)CCn3c(=O)[nH]c4ccccc4c3=O)CC2)c1	-16%[9.22 µM]	·	·	-7%	?	i
CCOc1cc(CNC(=O)C2COc3ccccc3C2)cc(OCC)c1OCC (stereo not given)	11%	·	·	1%	i	i
CCN(CC)CCNC(=O)C(=O)NCC(c1ccc2c(c1)OCO2)N1CCOCC1 (stereo not given)	10%	·	·	-2%	i	i
CC(C)(C)c1cc(NC(=O)COC(=O)c2nccnc2N)n(-c2ccccc2)n1	26%	3%	-2%	22µM*	·	i
COc1ccc(-c2nc(CSCC(=O)N3CCN(c4cccc(C)c4)C(C)C3)c(C)o2)cc1OC (stereo not given)	22µM*	8%	-5%	-18%	?	i
COc1cc(NC(=O)CSc2nc(=O)n(CCCN3CCOCC3)c3c2CCC3)cc(OC)c1	5%	-1%	0%	25µM*	i	i
CCOC(=O)c1cc(OC(=O)c2cc(OC)cc(OC)c2)n(-c2ccccc2)n1	0%	-38%	·	-6%	i	i
Fc1ccc(N2CCN(c3ncnc4onc(-c5ccc(Cl)cc5)c34)CC2)cc1	18µM*	·	·	-29%	i	i
Oc1ccccc1C1C=C(c2ccc3c(c2)OCO3)NC(c2ccc(F)c(Br)c2)N1 (stereo not given)	·	1%	·	·	·	·
CC(=O)Nc1ccc(C(=O)Nc2ccc3c(c2)N(C2CCCC2)C(=O)c2ccccc2S3)cc1	22%	·	·	?	i	i
Cc1ccc(N2C(=O)c3cccc([N+](=O)[O-])c3C2=O)cc1C	13µM*	11%	2%	·	i	i
Fc1ccc(F)c(C2=NNC(=Nc3ccccc3F)SC2)c1	-4%	-16%	-4%	-5%	i	i
CC(=O)N1CCOc2cc(S(=O)(=O)NCc3ccccc3Cl)c(C)cc21	1%	·	·	-8%	i	i
CCc1ccc(S(=O)(=O)c2cn(C)c3cc(N4CCN(CC)CC4)c(F)cc3c2=O)cc1	18%	·	·	11µM*	i	i
Cc1sc2ncnc(N3CCC(C(=O)NNC(=O)c4ccc(Cl)cc4)CC3)c2c1C	28%	0%	-2%	13µM*	i	i
CCOC(=O)c1c(-c2ccccc2)oc2ccc(OCC(O)CNCCN(C)C)cc12 (stereo not given)	-26%	-29%	-5%	35µM*	i	i
COc1ccc(C(=S)N2CCN(C)CC2)cc1Br	5%	2%	-4%	0%	i	i
CC(C)C[C@H]1COc2cc(N3CCCC3)ccc2S(=O)(=O)N1C	·	·	·	·	i	·
COc1ccc(-c2nc(CNS(=O)(=O)c3cccc(F)c3)cs2)cc1	13µM*	·	·	?	i	i
CCCN1CNc2c(c(=O)[nH]c(=S)n2CCc2cccs2)C1	·	5%	·	-2%	·	·
CCCCN(C)c1nc(-c2ccco2)c2c(c1C#N)CC(C)(C)OC2	20µM*	-38%	-4%	5%	i	i
Cc1cccn2c(N)c(-c3ccccc3)nc12	4%	-1%	-6%	16µM*	i	i
SMILES	TDP43 rescue	aSyn rescue	MmCpn inh	ClpP mod	FUS yeast rescue	Abeta yeast res
COCCN1C2=C(C(=O)CC(C)(C)C2)C(c2ccc(OC)c(OC)c2)C2=C1CC(C)(C)CC2=O	3%	-1%	0%	10µM*	i	i
CSc1ccc(-c2nc3ncccn3c2Nc2ccc(C)c(C)c2)cc1	17%	·	·	-3%	i	i
O=C(NC1CCCCC1)N(CCN1CCCC1)Cc1cc2cc3c(cc2[nH]c1=O)OCCO3	8%	2%	-3%	35µM*	i	i
CCOc1ccc(NC(=S)NC(=O)c2c(Br)cnn2C)c([N+](=O)[O-])c1	16µM*	-4%	-2%	1%	i	i
O=C(CN(Cc1ccccc1)S(=O)(=O)c1ccc(Cl)cc1)NCC1CCCO1 (stereo not given)	12%	1%	1%	·	i	i
COc1ccc(C2CC(c3cccs3)=NN2C(=O)CSC2=NCCS2)cc1 (stereo not given)	29%	9%	-16%	4%	35µM*	i
COc1cc(/C=C/c2onc(C)c2[N+](=O)[O-])cc(OC)c1OC	20%	6%	·	0%	i	i
Cc1ccccc1CN1CCCCC(NC(=O)C2CCC2)C1=O (stereo not given)	·	·	·	·	i	·
Cc1oc2ncn(CC(C)C)c(=O)c2c1C(=O)NCCc1ccccc1	?	·	·	0%	i	i
Cc1nc(N2CCCC2)ncc1C(=O)NCc1cccc(Cl)c1	14µM*	·	·	?	i	i
O=C(CN1N=C(C(F)(F)F)CC1(O)c1ccc([N+](=O)[O-])cc1)c1ccccc1 (stereo not given)	16µM*	16%	1%	3%	i	i
O=C(COC(=O)c1n[nH]c2ccccc12)NC(=O)NCc1ccco1	12%	1%	0%	32µM*	i	i
CS(=O)(=O)N1CCN(Cc2cc3nc(-c4cccc5[nH]ncc45)nc(N4CCOCC4)c3s2)CC1	·	-1%[92.2 µM]	·	·	·	·
Cc1cc[n+]2c3c(cccc13)CCC2	-12%	-10%	-2%	25µM*	i	i
CCNC(=S)N(CCc1ccc(OC)c(OC)c1)Cc1cc2cc(OC)ccc2[nH]c1=O	-7%[9.22 µM]	-5%	0%	·	i	i
CC1(C(=O)Nc2cccc3ncccc23)CCN1C(=O)Cc1ccc(-c2ccccc2)cc1 (stereo not given)	25µM*	7%	·	-10%	?	i
CC(C)(C)C1CCc2nc(NC(=O)c3cccc(Cl)c3)sc2C1 (stereo not given)	10%	·	·	?	i	i
O=C(Nc1ccc2ccccc2c1)C(C1CC1)n1c(=O)c(-c2cc3ccccc3[nH]2)nc2ccccc21 (stereo not given)	0%	?	·	-8%	i	i
COc1ccc(-c2nc(CNS(=O)(=O)c3ccc(F)cc3)cs2)cc1	24%	·	·	5%	i	i
